About 79,000 compounds went through this panel and 15% of them were active in at least one assay; those are over-represented in the sample as a whole. Rule as the data show it: active = growth inhibition above about 70%; inactive = the rest. Where a SMILES comes first, the peptide text is derived from it. [ ]: non-standard residue; d: D form. The star is where a group is joined. ξ: configuration not given here. ξF = NC(Cc1ccccc1)C(=O)O; Cbz = O=C(OCc1ccccc1)*; Aib = CC(C)(N)C(=O)O
Legend:
[1] = NCI Yeast Anticancer Drug Screen. Data for the rad50 strain (AID 155);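 also: 0% = growth of vehicle-only cultures of the same strain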; conditions: S. cerevisiae rad50 strain growth inhibition; at 50.0 µM; active compounds read high
Method in brief: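 DNA repair mutant yeast, compound exposure, growth read-out; inhibition is taken relative to vehicle.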

[2] = NCI Yeast Anticancer Drug Screen. Data for the mec2-1 strain (AID 157); conditions: S. cerevisiae mec2-1 strain, at 50.0 µM, active compounds read high
Method in brief: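 Using mec2-1 yeast: add compound, measure growth, express inhibition versus vehicle-treated cultures.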

[3] = NCI Yeast Anticancer Drug Screen. Data for the sgs1 mgt1 strain (AID 161);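 also: 0% = growth of cultures given vehicle only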; conditions: S. cerevisiae sgs1 mgt1 strain, at 50.0 µM, active compounds read high
Method in brief: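 Percent growth inhibition was derived by comparing compound-exposed mutant yeast with vehicle-exposed cultures. The strain carries alterations in DNA damage repair.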

[4] = NCI Yeast Anticancer Drug Screen. Data for the cln2 rad14 strain (AID 165);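 also: 0% = growth equal to vehicle treated cultures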; conditions: S. cerevisiae cln2 rad14 strain, at 50.0 µM, active compounds read high
Method in brief: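 Yeast strain cln2 rad14, bearing defects in cell cycle control and DNA repair, serves as the test system; values reflect growth inhibition compared with vehicle.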

[5] = NCI Yeast Anticancer Drug Screen. Data for the bub3 strain (AID 167); conditions: S. cerevisiae bub3 mutant strain, at 50.0 µM, active compounds read high
Method in brief: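 In this screen, a yeast mutant lacking normal mitotic checkpoint function is challenged with compound. Relative growth versus vehicle gives the inhibition value.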

[6] = NCI Yeast Anticancer Drug Screen. Data for the mlh1 rad18 strain (AID 175); conditions: S. cerevisiae mlh1 rad18 strain growth inhibition; at 50.0 µM; active compounds read high
Method in brief: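 Steps: expose repair-defective yeast to compound; measure growth; express inhibition against vehicle-treated controls.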

Measured: growth inhibition

O=C(Nc1cccc(C(=O)Nc2ccc(S(=O)(=O)O)c3cc(S(=O)(=O)O)cc(S(=O)(=O)O)c23)c1)Nc1cccc(C(=O)Nc2cccc3c(S(=O)(=O)O)c(S(=O)(=O)O)cc(S(=O)(=O)O)c23)c1
inactive: [1] -0.25% | [2] 7.2% | [3] 0.65% | [4] 47.9% | [5] 12.9% | [6] 13.7%

CCC(C)c1cc(C(C)(C)C)cc(-n2nc3ccccc3n2)c1OS(=O)(=O)c1cccc(N)c1 (stereo not given)
inactive: [1] -4.4% | [2] -27.1% | [3] -12.8% | [4] 2.7% | [5] -16.9% | [6] -22%

O=[N+]([O-])c1nccn1CCCN=c1c2ccccc2n(O)c2ccccc12
inactive: [1] 8.9% | [2] -16.4% | [3] -5.85% | [4] -5.8% | [5] -12.7% | [6] -33.4%

CCn1c(SCC(=O)N/N=C/c2ccccc2)nc2ccccc2c1=O
inactive: [1] 5.65% | [2] 6.95% | [3] 3.8% | [4] -4.55% | [5] -1.3% | [6] -33.7%

CC(=O)Oc1ccc2c(c1)Cc1cc([N+](=O)[O-])ccc1-2
inactive: [1] 8.45% | [2] 14.2% | [3] 14.9% | [4] -9.5% | [5] 32.7% | [6] 20.6%

CCCCn1cnc2c(SC(C)C)nc(N)nc21
inactive: [1] -13.1% | [2] -2.15% | [3] 17.4% | [4] -24.9% | [5] 8.8% | [6] -16.2%

CN(C)c1ccc(N2C(=S)SC(=Nc3ccccc3)C2=Nc2ccccc2)cc1
inactive: [1] -6% | [2] -13.6% | [3] -10.8% | [4] 7.05% | [5] -1.5% | [6] 3.45%

O=C(O)C1(C(=O)O)CC2C3C=CC(C3)C2C1 (stereo not given)
inactive: [1] -7.75% | [2] -11.7% | [3] 0.35% | [4] -48.8% | [5] 18.8% | [6] 20.5%

O=C(Nc1ccccc1)c1cccn1-c1ccccc1
inactive: [1] 2.7% | [2] -13.1% | [3] 12.1% | [4] 13.5% | [5] -19% | [6] -2.95%

CCOC(=O)/C(=C/O)NC(=O)c1ccccc1
inactive: [1] -10.4% | [2] 18.8% | [3] -5.5% | [4] -18.9% | [5] -9.95% | [6] 19.4%

COc1ccc(CCN2C(CC(=O)c3ccccc3)CCCC2CC(=O)c2ccccc2)cc1OC (stereo not given)
inactive: [1] -8.05% | [2] -10.4% | [3] -0.9% | [4] -0.2% | [5] 0.65% | [6] -2.75%

CCN(CC)CCOC(=O)COc1ccc(Cc2ccccc2)cc1
inactive: [1] 14.7% | [2] 3.55% | [3] 14.3% | [4] 15.6% | [5] -9.4% | [6] 11.3%

Fc1cccc(Cl)c1/C=N\N=C1c2ccccc2-c2ccccc21
inactive: [1] -8.1% | [2] 21.9% | [3] -22.4% | [4] -20.1% | [5] -57.8% | [6] -15.8%

COc1cc(C2(C)OC(=O)c3ccccc32)c(OC)c2ccccc12 (stereo not given)
inactive: [1] 27.9% | [2] 2.3% | [3] 30.4% | [4] 31.3% | [5] 30.9% | [6] 14.2%

COc1cccc(C(=O)NNC(=O)c2cccc(OC)c2)c1
inactive: [1] -1.5% | [2] -15.9% | [3] -9.35% | [4] 9.55% | [5] -1.9% | [6] -1.85%

CCCCCC(=O)OC
inactive: [1] 4.75% | [2] -8.15% | [3] -28.4% | [4] -17.1% | [5] -11.2% | [6] 10.8%

COC1CC(OC2C(C)OC(OC3C(C)OC(OC4C(O)CC(O[C@H]5CC[C@@]6(C)C(=CC[C@]7(O)[C@@H]6C[C@@H](OC(=O)/C=C/c6ccccc6)[C@@]6(C)[C@]7(O)CC[C@@]6(O)C(C)=O)C5)OC4C)CC3OC)CC2OC)OC(C)C1O (stereo not given in full)
inactive: [1] -13.4% | [2] 7.95% | [3] -8.6% | [4] 16.2% | [5] -6.75% | [6] -53.8%

Nc1ccc(C(=O)Nc2ccccn2)cc1
inactive: [1] -9.1% | [2] -9.55% | [3] -13.4% | [4] -27.6% | [5] 3.1% | [6] -2.55%

CCCCCOC(=O)c1cc2ccccc2cc1O
inactive: [1] -3% | [2] -8.05% | [3] -8.95% | [4] -39.6% | [5] 30.1% | [6] -7.8%

CC1(C)COC(c2ccccc2Cl)OC1
inactive: [1] 20.1% | [2] 9% | [3] -0.45% | [4] -24.6% | [5] 0.7% | [6] 18.6%

O=C1N(Cc2ccccc2)[C@H]2CS(=O)(=O)C[C@@H]2N1Cc1ccccc1
inactive: [1] 0.9% | [2] 4.1% | [3] 8.75% | [4] -10% | [5] 0.85% | [6] 12.7%

NC(=O)Nc1ccc(S(=O)(=O)c2ccc(N)cc2)cc1
inactive: [1] 0.5% | [2] -5.2% | [3] 12.5% | [4] -5.35% | [5] 4% | [6] -15.7%

O=S(=O)(OI(O)CC(F)(F)F)C(F)(F)F
inactive: [1] 30.5% | [2] 48.1% | [3] -0.65% | [4] 5.9% | [5] 14.5% | [6] 39.5%

CCN=C1Nc2ccccc2-n2c(nn3nc4ccccc4c23)N1CC
inactive: [1] -13.1% | [2] -26.4% | [3] -42% | [4] -24.3% | [5] -41% | [6] -51.7%

CCOC(=O)C1C(NNC(N)=O)CN(C(=O)OCC)C1C(=O)OCC (stereo not given)
inactive: [1] -9.2% | [2] -5.8% | [3] -15.9% | [4] 0.4% | [5] 8.45% | [6] 10.4%

CCCS(=O)(=O)N(CC)CC
inactive: [1] -0.4% | [2] -10.8% | [3] -1.9% | [4] -27.5% | [5] -5.65% | [6] -15.4%

CN1CCCN(C)CCCN(C)CCCN(C)CCC1
inactive: [1] -19.8% | [2] -2.45% | [3] 7.6% | [4] -4.65% | [5] -24.6% | [6] 11.8%

CCCCCCCCCCCCCC(=O)CCCC
inactive: [1] -9.7% | [2] -8.4% | [3] 2.2% | [4] -22.5% | [5] -2.45% | [6] -18%

COc1ccc(CCNC(=O)Cc2cc(OCc3ccccc3)c(OC)cc2[N+](=O)[O-])cc1OC
inactive: [1] 36.1% | [2] 8.4% | [3] 25.5% | [4] 0.8% | [5] -4.2% | [6] 6.9%

COc1cc(C=Nc2ccc(C)c(Cl)c2)ccc1OC(=O)c1ccccc1
inactive: [1] -22.2% | [2] -9.05% | [3] -8.3% | [4] -12.8% | [5] 3.5% | [6] -0.3%

CCCCCCCCCCOC(=O)c1ccccc1O
inactive: [1] -4.95% | [2] -7.15% | [3] 3.1% | [4] -111% | [5] 4.4% | [6] -10.4%

CC(=O)O.Cl.NC1C([O-])OC(CO)C(O)C1O.O=C1OC(C(O)CO)C([O-])=C1[OH2+].[Cu+2] (stereo not given)
inactive: [1] 21.3% | [2] 8.3% | [3] -9.6% | [4] 5.95% | [5] 5.05% | [6] 17.2%

Cc1nnsc1-c1nc2ccccc2[nH]1
inactive: [1] 22.2% | [2] 1.95% | [3] 9.35% | [4] 20.1% | [5] 32.5% | [6] 38.4%

CC1(C)C(=O)N2c3ccccc3C3(CC(N4C(=O)c5ccccc5C4=O)C(=O)O3)C2N1C(=O)OCc1ccccc1 (stereo not given)
inactive: [1] 26.1% | [2] 13.8% | [3] 9.35% | [4] 15.2% | [5] 14.1% | [6] -13.1%

CC(C)(NC(=O)OCc1ccccc1)C(=O)NC(Cc1ccccc1)C(=O)O (stereo not given) (Cbz-[Aib]-[ξF]-OH)
inactive: [1] -26.6% | [2] -61% | [3] -5.7% | [4] 19.8% | [5] 11.2% | [6] -11.3%

CN(C)C(=O)c1ccc[n+](CC(=O)Nc2ccccc2)c1
inactive: [1] 0.7% | [2] -3.85% | [3] 13.1% | [4] -1.25% | [5] 4.05% | [6] -4.4%

N#CNC(=NCCO)NCCO
inactive: [1] 25.8% | [2] 7.3% | [3] -2.25% | [4] 11.3% | [5] -0.35% | [6] 26.6%

CCO[Si](OCC)(OCC)c1ccccc1
inactive: [1] -28.7% | [2] -21.3% | [3] -10.7% | [4] -5.85% | [5] -14.5% | [6] -15.8%

CCC(C(C)=O)C(C)C (stereo not given)
inactive: [1] 5.2% | [2] 6.55% | [3] 8.6% | [4] 7.2% | [5] -2% | [6] 13.3%

O=C(Nc1ccc(F)c([N+](=O)[O-])c1)N(Cc1ccccc1)c1ccccc1
inactive: [1] 8.05% | [2] 1.05% | [3] 1.55% | [4] 5.95% | [5] 26.9% | [6] 16.9%
